# Experimental data from the supplement of paper PMC6555819.
# How the values were obtained:
# Assay in all cases: PBM binding z-score (relative to random genomic background probes); higher = stronger binding; sequences stand for … in GC…GCGATTGACAGCGTAGAATGAAGG
# [1] = test system: PPARg:RXRa DBDmut IVT, anti-RXR (DBD mutation: RXRa K156A/R161A, NR concentration 270 nM, RXRa partner concentration 90 nM)
# How it was run: (§1)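 For binding z-scores, the reference was random background probes on custom Agilent 4×180K protein-binding microarrays. These arrays were incubated 1 h with ligand-free nuclear receptor dimers in PBS pH 7.4, 2% milk, 0.02% Triton X-100, 1 mM DTT, 0.2 mg/mL BSA and 0.4 mg/ml salmon testes DNA. Fluorescence was scanned after antibody detection of each partner (one per run) and regression-normalized.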
# [2] = test system: PPARg:RXRa IVT, anti-PPARg (NR concentration 270 nM, RXRa partner concentration 90 nM)
# How it was run: as §1
# [3] = test system: PPARg DBDmut:RXRa IVT, anti-PPARg (DBD mutation: PPARg1 K132A/R137A, NR concentration 270 nM, RXRa partner concentration 90 nM)
# How it was run: as §1
# [4] = test system: PPARg DBDmut IVT, anti-PPARg (DBD mutation: PPARg1 K132A/R137A, NR concentration 270 nM)
# How it was run: as §1
# [5] = test system: PPARg homodimer (NR concentration 180 nM)
# How it was run: as §1
# [6] = test system: PXR:RXRa (NR concentration 270 nM, RXRa partner concentration 90 nM)
# How it was run: as §1
# [7] = test system: PXR homodimer (NR concentration 270 nM)
# How it was run: as §1
# [8] = test system: RARa:RXR (NR concentration 270 nM, RXRa partner concentration 90 nM)
# How it was run: as §1
# [9] = test system: RARa homodimer (NR concentration 270 nM)
# How it was run: as §1
# [10] = test system: RARb:RXRa (NR concentration 270 nM, RXRa partner concentration 90 nM)
# How it was run: as §1
# [11] = test system: RARb homodimer (NR concentration 270 nM)
# How it was run: as §1
# [12] = test system: RARg:RXRa (NR concentration 270 nM, RXRa partner concentration 90 nM)
# How it was run: as §1
# [13] = test system: RARg homodimer (NR concentration 270 nM)
# How it was run: as §1
# [14] = test system: RXRa DBDmut IVT, anti-RXR (DBD mutation: RXRa K156A/R161A, NR concentration 90 nM)
# How it was run: as §1
# [15] = test system: RXRa homodimer (NR concentration 180 nM)
# How it was run: as §1
# [16] = test system: THRa:RXRa (NR concentration 90 nM, RXRa partner concentration 90 nM)
# How it was run: as §1
# [17] = test system: THRa homodimer (NR concentration 90 nM)
# How it was run: as §1
# [18] = test system: VDR:RXRa (NR concentration 270 nM, RXRa partner concentration 90 nM)
# How it was run: as §1
# [19] = test system: VDR homodimer (NR concentration 270 nM)
# How it was run: as §1
Sequence,PBM binding z-score [1],PBM binding z-score [2],PBM binding z-score [3],PBM binding z-score [4],PBM binding z-score [5],PBM binding z-score [6],PBM binding z-score [7],PBM binding z-score [8],PBM binding z-score [9],PBM binding z-score [10],PBM binding z-score [11],PBM binding z-score [12],PBM binding z-score [13],PBM binding z-score [14],PBM binding z-score [15],PBM binding z-score [16],PBM binding z-score [17],PBM binding z-score [18],PBM binding z-score [19]
GATACAGGGTCAGTTAGAGGCCAGAGTATGGAAA,1.02,1.82,0.545,0.433,2.89,2.85,1.17,3.86,0.673,3.77,3.21,5.99,4.52,1.88,3.67,2.73,0.565,2.97,1.51
GCTTACGGGTCAAAGCTTATAGCATGAATAGAAT,4.24,3.92,0.68,0.139,1.56,2.98,-0.218,4.44,-0.0595,3.83,2.29,4.92,4.8,2.48,5.91,2.12,-0.718,3.36,0.809
GCTTACGTGTCAAAGGTTATAGCATGAATAGAAT,1.72,3.96,0.407,0.944,3.44,2.98,-0.204,4.56,0.318,2.14,1.28,3.21,1.5,0.885,4.41,1.81,-0.725,2.29,-0.00185
CAAACTAGGTCACCGGAAGGACAAAGTCCGCATG,8.34,9.2,4.33,1.54,2.4,2.89,0.127,4.17,0.734,4.69,4.21,6.38,6.15,1.54,3.82,3.81,2.12,3.49,1.38
TCAAACAGGTGAAGGTAACTCAGGTACGCAGTCG,3.03,1.6,0.098,0.184,0.662,0.812,0.0874,1.19,0.552,1.26,0.716,0.691,0.597,1.43,1.13,1.44,0.12,1.13,0.467
CCTATTAGTTGATCATAAGGGCAACCGAAGCTCG,0.357,0.623,0.203,0.605,1.64,0.491,0.836,0.442,1.25,1.23,1.43,0.898,0.868,0.845,0.308,1.69,1.05,0.485,1.1
TCTAGTTGGTCAAACGTCACACACTCGAAATGCG,3.29,2.32,0.65,1.11,1.05,0.699,0.241,0.948,0.646,1.2,0.78,0.926,0.831,1.2,1.04,0.288,0.167,0.811,0.2
ATACGAAGGTGATCGTGAGGTCGTTGATACTAAC,0.525,0.827,0.418,-0.452,0.589,2.82,1.23,2,0.134,1.29,1.55,2.15,0.985,0.65,1.6,3.28,1.94,3.09,2.48
TCATATAGGTAAATGCTAGGTGAAATTCCGATCT,3.98,2.41,0.621,1.13,1.04,0.404,0.241,0.848,1.28,0.363,0.107,0.506,0.4,1.46,0.811,1.29,0.404,0.761,-0.0885
GCTATTAGTTGATAGGGCAACCGAATGATTCTCG,0.375,0.394,-0.22,-0.757,0.294,-0.353,-0.032,0.0949,0.352,0.561,0.604,0.208,0.649,0.36,0.26,-0.111,-0.518,-0.195,0.0585
AGTCAAAGTTCAGGACGAGGTAACTTAAAGCACG,-0.0506,2.05,0.457,0.0759,1.75,3.24,1.4,2.84,1.02,4.25,3.3,4.79,5.03,3.03,3.16,3.94,1.7,3.1,2.28
CCAGACAGGTGAGCAGGTAACTCAGCCTCGATTA,1.15,0.619,-0.93,-1.41,0.319,-0.31,0.22,-0.516,0.0182,0.568,0.399,0.113,0.308,-0.0126,-0.115,0.218,0.165,-0.287,-0.319
CGAACTAGGTCATCCAAGACAGTGAATACATTGA,8.33,8.19,3.65,2.15,1.93,1.67,0.36,2.67,1.01,3.95,2.81,4.15,4.88,2.42,3.45,2.84,0.947,2.57,1.06
TCTTGCAGGCCAGAGGGTCACTCAAGAGGTACGG,1.23,1.74,0.108,0.193,1.21,1.65,-0.469,2.21,-0.686,2.44,2.73,2.73,2.38,0.074,2.37,1.79,-0.22,1.7,0.546
CGTCAAAGTTCGAGGTAACGTAACAGAAAGCAGC,0.256,0.878,-1.11,0.105,1.18,1.28,0.589,1.39,0.233,2.73,1.46,1.92,2.31,2.39,1.64,2.1,0.898,1.32,1.2
